Shown are actives, neighbours in structure and some others; about 3.5% of the full set was active somewhere.
MITF primary: human MITF inhibition, primary screen; AlphaScreen MITF homodimerization, bead proximity signal; inhibition, % at 2.6 µM; hit rate 0.91% among 650,000; in the data active means inhibition above about 50%;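 further: 0% = vehicle wells with protein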
GPR151 activ: activators of human GPR151. PathHunter beta-arrestin GPR151 cells, luminescence. activation, % at 11.2 µM. hit rate 1% among 650,000. AID 1508602; in the data active means activation above about 4.9%;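 further: 0% = median of compound wells and 100% = cells with positive control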
FBW7 act: activators of human E3 ligase FBW7. normalized activity (activation), % at 26.1 µM. AlphaScreen FBW7–phospho-cyclin E peptide binding, activator screen. AID 1259310. hit rate 0.13% among 650,000; in the data active means normalized activity above about 1.9%;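 further: purified mutant Fbw7 with reduced substrate affinity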
Target sequence (Q969H0 whole entry, looked up): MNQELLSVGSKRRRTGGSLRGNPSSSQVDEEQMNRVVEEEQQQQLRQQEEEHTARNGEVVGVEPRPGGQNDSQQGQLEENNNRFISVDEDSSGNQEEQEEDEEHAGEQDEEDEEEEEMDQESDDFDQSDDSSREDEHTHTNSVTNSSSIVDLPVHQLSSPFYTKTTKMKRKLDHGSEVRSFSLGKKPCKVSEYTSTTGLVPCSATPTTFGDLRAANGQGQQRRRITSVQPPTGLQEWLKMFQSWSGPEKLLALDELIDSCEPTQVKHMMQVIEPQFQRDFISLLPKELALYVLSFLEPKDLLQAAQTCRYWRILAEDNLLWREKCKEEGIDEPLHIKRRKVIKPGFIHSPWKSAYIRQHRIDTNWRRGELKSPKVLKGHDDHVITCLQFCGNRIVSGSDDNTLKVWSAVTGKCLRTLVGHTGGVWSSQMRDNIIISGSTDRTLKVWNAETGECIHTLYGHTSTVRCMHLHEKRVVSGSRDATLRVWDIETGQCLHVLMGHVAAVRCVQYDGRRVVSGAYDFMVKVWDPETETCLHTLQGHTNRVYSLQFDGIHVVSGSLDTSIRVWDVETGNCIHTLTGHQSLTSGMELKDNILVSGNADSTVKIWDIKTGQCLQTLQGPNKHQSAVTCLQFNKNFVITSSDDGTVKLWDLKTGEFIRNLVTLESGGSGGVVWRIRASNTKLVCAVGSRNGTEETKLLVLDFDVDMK
TEAD-YAP block: TEAD-YAP interaction inhibition | HEK-TIYL cells, TEAD-Gal4/YAP UAS-luciferase luminescence | inhibition, % at 9.12 µM | hit rate 1.4% among 640,000 | AID 1259422; in the data active means inhibition above about 32%;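 further: 0% = median of test compound wells and 100% = reference inhibitor wells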
GPR151 confirm: human GPR151 activation, confirmation screen; shares compounds with GPR151 activ; GPR151 PathHunter beta-arrestin cells, luminescence, 90 min; % of EA-reagent control over plate median; activation, % at 11.2 µM; 6,700 tested, under 10 active; AID 1508609;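 active means mean percent activation across replicates above the confirmation screen cutoff of 4.91%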
GPR119 ag: GPR119 activation, counter-screen for GPR151 activators | shares compounds with GPR151 activ | GPR119 PathHunter beta-arrestin cells, luminescence, 90 min; 0 = compound-well median, 100 = enzyme-acceptor control | activation, % at 11.2 µM | hit rate 0.3% among 6,700;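 active means mean percent activation in the counterscreen above 29.09%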;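 further: counterscreen on off-target GPR119 to flag nonselective hits from the GPR151 activator screen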
* hit, by the source's call; x = no result given; ! = a repeat was not active.

SMILES | MITF primary | GPR151 activ | FBW7 act | TEAD-YAP block | GPR151 confirm | GPR119 ag
CCOC(=O)COc1ccc2ccccc2c1/C=C/[N+](=O)[O-] | -1.0 | -0.1 | 0.0 | -11.5 | x | x
Cc1ccc(S(=O)(=O)NC(=O)Nc2cc(C)nc(C)n2)cc1 | 9.9 | 2.7 | 0.2 | 7.1 | x | x
C/C(=N\Nc1ccccc1Cl)c1ccccn1 | -1.3 | -1.7 | -0.1 | -46.1 | x | x
CC(=O)Nc1ccc(Oc2ncc(-c3ccc(F)cc3)cn2)cc1 | 6.5 | 0.0 | 0.0 | -11.9 | x | x
Cc1ccc2c(c1)OCC(c1nc3ccc(-c4ccncc4)cc3[nH]1)O2 (stereo not drawn) | 9.5 | 5.1* | 0.2 | -6.8 | 0.3 | -2.0
CN(C)C=Nc1ncc2c3ccccc3n(CCN(C)C)c2c1C#N | 8.4 | -1.3 | 0.1 | 16.4 | x | x
N#CC1=C(N)C(C#N)(C#N)C(c2ccccc2F)C2CN(Cc3ccccc3)CC=C12 (stereo not drawn) | 7.5 | 0.6 | -0.1 | 3.6 | x | x
CCOc1ccc(-c2nc3cc(NC(=O)c4ccc(Cl)c(Cl)c4)ccc3o2)cc1 | 12.5 | 0.0 | 0.1 | -10.6 | x | x
Cc1cc(-c2n[nH]c(=S)n2-c2ccccc2)nn1C | 21.0 | 18.2* | 0.2 | 9.1 | 0.3 | 1.9
COc1ccccc1N1CCN(S(=O)(=O)c2cc(C)sc2C)CC1 | 15.6 | 6.1* | 0.0 | 5.3 | 0.6 | 1.2
Cc1c(C(=O)C(=O)NC(C)C)c2ccccc2n1C | 6.5 | 6.3* | 0.2 | -1.8 | 0.2 | 3.4
O=C(O)/C=C/c1cn(-c2ccccc2)nc1-c1cccc([N+](=O)[O-])c1 | 14.6 | 5.3* | 0.1 | 13.5 | -1.0 | -12.3
Cc1nn(CC(=O)OCC(=O)NC(=O)c2ccc(OC(F)F)cc2)c(C)c1[N+](=O)[O-] | -11.3 | 6.6* | 0.0 | 0.3 | 0.8 | 4.9
Cc1cc(C)c(NC(=O)C(C)Sc2cccc3ccc(C)nc23)c(C)c1 (stereo not drawn) | 3.6 | 1.2 | 0.0 | -0.4 | x | x
O=C(NCC(c1ccco1)N1CCOCC1)c1ccc(F)cc1 (stereo not drawn) | -9.8 | 5.4* | 0.0 | -5.1 | 0.3 | 7.1
Cc1ccc(N(C(=O)C(Cl)(Cl)Cl)C2C=CS(=O)(=O)C2)cc1 (stereo not drawn) | 8.2 | 1.1 | 0.0 | -2.2 | x | x
COc1ccc(C2CC(C(F)(F)F)n3nc(C(=O)N4CCCCC4C)c(Cl)c3N2)cc1OC (stereo not drawn) | -0.2 | -0.8 | -0.1 | 11.0 | x | x
Cc1ccc(N2CCOCC2)cc1 | 11.0 | 0.6 | -0.1 | 3.6 | x | x
COc1ccc(-c2noc(N3CCCC(C(=O)NC4CCCc5ccccc54)C3)n2)cc1 (stereo not drawn) | -2.6 | 5.6* | 0.0 | 6.8 | 0.7 | -1.5
COc1ccc(CC2(CO)CCN(Cc3ccc(NC(C)=O)cc3)CC2)cc1 | 9.7 | 5.9* | -0.1 | 7.1 | 1.5 | -4.4
CCOc1cc(C=C2C(=O)NC(=O)NC2=O)ccc1OS(=O)(=O)c1ccc(OC)cc1 | -11.4 | 6.0* | -0.1 | 6.4 | 0.5 | 3.6
Oc1cccc(Nc2nc(NCc3ccco3)c3ccccc3n2)c1 | 15.2 | 0.6 | -0.3 | 10.7 | x | x
CCCCCCn1c(N2CC(C)CC(C)C2)nc2c1c(=O)[nH]c(=O)n2C (stereo not drawn) | 11.0 | 5.8* | 0.1 | -5.2 | 0.3 | 7.2
O=C1c2ccncc2C(=O)N1c1ccc(F)cc1 | -8.4 | 5.9* | 0.0 | -8.7 | 0.3 | -9.0
Cc1ccccc1N(CC(=O)N1CCOCC1)S(=O)(=O)c1ccc(Cl)cc1 | -6.2 | 14.0* | -0.2 | 3.6 | 0.5 | 2.9
Cn1c(-c2cccc(Cl)c2)cnc1NC(=O)c1ccccc1 | -14.5 | -0.1 | -0.3 | -39.5 | x | x
COc1cc2[nH]c(=O)n(CCCC(=O)NCc3ccccc3Cl)c(=O)c2cc1OC | 0.4 | 6.8* | 0.1 | -11.8 | 1.0 | 4.5
FC(F)(F)C1(C(F)(F)F)N=C(c2ccncc2)OC(N2CCOCC2)=N1 | 6.2 | -1.0 | 0.1 | -5.0 | x | x
Cc1ccc(S(=O)(=O)N(NC2=NS(=O)(=O)c3ccccc32)C(=O)c2ccc(Cl)cc2)cc1 | 22.0 | 0.4 | 0.4 | 1.6 | x | x
S=C(NCc1ccco1)N1CCN(C2CCCCC2)CC1 | -0.2 | 6.1* | -0.2 | -4.1 | -1.1 | -3.5

Bioassay records: PubChem, The Scripps Research Institute Molecular Screening Center
